Legend:
Conditions in all cases: concentration: 1 μM, replicates: in singlicate; n = 1
HIPK4 = tested on: HIPK4
HPK1 = tested on: HPK1
HUNK = tested on: HUNK
ICK = tested on: ICK
IGF1R = tested on: IGF1R
IKK-alpha = tested on: T1, IKK-alpha
T1 construct: gene CHUK

IKK-beta = tested on: T2, IKK-beta
T2 construct: gene IKBKB

IKK-epsilon = tested on: T3, IKK-epsilon
T3 construct: gene IKBKE

INSRR = tested on: INSRR
INSR = tested on: INSR
IRAK1 = tested on: IRAK1
IRAK3 = tested on: IRAK3
IRAK4 = tested on: IRAK4
ITK = tested on: ITK
[1] = tested on: JAK1(JH1domain-catalytic)
[2] = tested on: JAK1(JH2domain-pseudokinase)
[3] = tested on: JAK2(JH1domain-catalytic)
[4] = tested on: JAK3(JH1domain-catalytic)
JNK1 = tested on: T4, JNK1
T4 construct: gene MAPK8

JNK2 = tested on: T5, JNK2
T5 construct: gene MAPK9
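Also: KINOMEscan kinase panel screen.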

Row | SMILES | %Inh (HIPK4) | %Inh (HPK1) | %Inh (HUNK) | %Inh (ICK) | %Inh (IGF1R) | %Inh (IKK-alpha) | %Inh (IKK-beta) | %Inh (IKK-epsilon) | %Inh (INSRR) | %Inh (INSR) | %Inh (IRAK1) | %Inh (IRAK3) | %Inh (IRAK4) | %Inh (ITK) | %Inh [1] | %Inh [2] | %Inh [3] | %Inh [4] | %Inh (JNK1) | %Inh (JNK2)
1 | Cc1ccc(NC(=O)Nc2ccc(Cl)cc2)cc1-c1ccc(C(=O)Nc2ccncc2)cc1 [GSK1398472] | 0% | 43% | 23% | 17% | 6% | 0% | 8% | 5% | 0% | 0% | 17% | 4% | 7% | 18% | 6% | 0% | 0% | 0% | 0% | 7%
2 | Nc1ncnc2occ(-c3ccc4c(c3)CCN4C(=O)Cc3cc(F)ccc3F)c12 [GSK2645446] | 0% | 31% | 0% | 0% | 0% | 0% | 0% | 41% | 0% | 0% | 0% | 0% | 0% | 0% | 0% | 0% | 0% | 0% | 0% | 0%
3 | COc1ccc(Nc2nccc(NCCNC(=O)Nc3cc(C)ccc3C)n2)cc1 [GSK1379899] | 0% | 40% | 0% | 18% | 7% | 8% | 9% | 1% | 0% | 0% | 0% | 8% | 3% | 10% | 0% | 0% | 16% | 0% | 20% | 0%
4 | COc1ccc(CSc2nnc(-c3ccc4nccn4c3)o2)cc1C(F)(F)F | 6% | 0% | 0% | 0% | 0% | 10% | 7% | 11% | 8% | 5% | 44% | 30% | 38% | 20% | 0% | 0% | 13% | 1% | 0% | 0%
5 | COc1ccc(Nc2nccc(N3CCC(NC(=O)C(C)c4ccc(Cl)cc4)CC3)n2)cc1 (stereo not drawn) [GSK1379812] | 0% | 39% | 10% | 0% | 0% | 0% | 0% | 100% | 0% | 15% | 6% | 18% | 0% | 22% | 26% | 6% | 0% | 0% | 1% | 14%
6 | CCCCc1nn2ncccc2c1-c1ccnc(NC2CC2)n1 [GW684374] | 0% | 3% | 2% | 7% | 0% | 0% | 3% | 0% | 0% | 0% | 28% | 13% | 12% | 0% | 7% | 0% | 0% | 0% | 63% | 84%
7 | CNc1cc(-c2ccc3c(N)n[nH]c3c2)nc(N)n1 [GSK2224810] | 14% | 41% | 5% | 12% | 0% | 6% | 0% | 39% | 0% | 19% | 0% | 0% | 0% | 3% | 12% | 35% | 4% | 0% | 0% | 6%
8 | Cc1ccc(-c2nc(Nc3ccncc3)c3ccccc3n2)s1 [GSK189015] | 27% | 41% | 0% | 19% | 18% | 2% | 20% | 0% | 22% | 9% | 0% | 19% | 2% | 22% | 16% | 38% | 3% | 0% | 20% | 19%
9 | COc1ccc(Nc2nccc(N3CCC(NC(=O)c4cc5ccccc5s4)C3)n2)cc1 (stereo not drawn) [GSK1379738] | 0% | 48% | 0% | 10% | 0% | 21% | 25% | 28% | 0% | 5% | 37% | 15% | 19% | 8% | 15% | 0% | 100% | 0% | 22% | 10%
10 | CS(=O)(=O)CCNCc1nc(-c2ccc3ncnc(Nc4ccc(OCc5ccccc5)c(Cl)c4)c3c2)cs1.Cl [GW582764] | 0% | 44% | 5% | 0% | 4% | 28% | 5% | 0% | 0% | 0% | 28% | 0% | 13% | 44% | 2% | 0% | 10% | 0% | 15% | 0%
11 | COc1nccc(-c2c(-c3ccc(F)cc3)ncn2CCCN2CCOCC2)n1 [SB-282852] | 0% | 21% | 0% | 16% | 0% | 26% | 21% | 8% | 0% | 0% | 3% | 0% | 0% | 53% | 36% | 0% | 4% | 12% | 41% | 61%
12 | Fc1ccc(-c2nc3n(c2-c2ccncc2)CCS3)cc1 [GI98581] | 0% | 44% | 8% | 0% | 17% | 0% | 0% | 0% | 6% | 0% | 3% | 4% | 0% | 5% | 10% | 0% | 0% | 0% | 73% | 96.2%
13 | COc1cc2ncnc(Nc3cccc(Br)c3)c2cc1OC.Cl [GI230329] | 68% | 50% | 6% | 3% | 0% | 0% | 0% | 18% | 0% | 0% | 36% | 21% | 1% | 0% | 3% | 0% | 6% | 0% | 18% | 56%
14 | CC(=O)c1cccc(NC(=O)NC2CCN(c3ccnc(Nc4ccc(F)cc4)n3)C2)c1 (stereo not drawn) [GSK1379710] | 0% | 50% | 0% | 5% | 0% | 4% | 1% | 33% | 0% | 12% | 27% | 11% | 7% | 8% | 21% | 9% | 25% | 0% | 16% | 13%
15 | FC(F)(F)c1ccccc1-c1cc(-c2c[nH]nc2-c2ccccn2)ccn1 [GW679396] | 0% | 0% | 0% | 3% | 0% | 0% | 0% | 100% | 0% | 0% | 0% | 0% | 0% | 8% | 5% | 0% | 0% | 0% | 30% | 32%
16 | CC(=O)c1c(C)c2cnc(Nc3ccn(C)n3)nc2n(C2CCCC2)c1=O | 0% | 0% | 0% | 0% | 1% | 0% | 0% | 0% | 0% | 0% | 11% | 0% | 11% | 0% | 0% | 0% | 0% | 9% | 8% | 18%
17 | O=C(Nc1n[nH]c2nc(-c3ccco3)c(Br)cc12)C1CCN(Cc2ccccc2)C1.O=C(O)[C@H](O)[C@@H](O)C(=O)O (stereo not drawn) [SB-742034] | 1% | 0% | 33% | 22% | 0% | 0% | 26% | 19% | 0% | 12% | 0% | 35% | 0% | 13% | 0% | 61% | 23% | 0% | 37% | 0%
18 | COC(=O)c1cccc(NC(=O)NC2CCN(c3ccnc(Nc4ccc(F)cc4)n3)C2)c1 (stereo not drawn) [GSK1379725] | 0% | 51% | 0% | 17% | 0% | 0% | 5% | 0% | 0% | 0% | 0% | 0% | 14% | 8% | 4% | 0% | 0% | 0% | 17% | 28%
19 | O=c1cc(N2CCOCC2)nc2n(Cc3cccc(Cl)c3Cl)c3ccccc3n12 [GSK2299009] | 0% | 19% | 0% | 14% | 5% | 0% | 0% | 37% | 7% | 0% | 12% | 15% | 4% | 13% | 24% | 0% | 0% | 0% | 7% | 32%
20 | Cc1cnc(N)c(/C=C/c2cncc(C(=O)NCCc3ccc(Cl)cc3Cl)c2)c1.Cl [GSK190937] | 17% | 45% | 10% | 0% | 8% | 19% | 46% | 29% | 0% | 31% | 16% | 0% | 0% | 0% | 0% | 0% | 0% | 0% | 0% | 18%
21 | Nc1nccc(-c2c(-c3ccc(F)cc3)ncn2C2CCN(Cc3ccccc3)CC2)n1 [SB-219980] | 0% | 11% | 37% | 1% | 0% | 0% | 0% | 5% | 1% | 0% | 0% | 0% | 0% | 7% | 0% | 0% | 0% | 0% | 62% | 95.2%

From article PMC5540273 (PLoS ONE, 2017)
